Here are results for seven compounds from PubChem BioAssay (NCI).

The structures appear in SMILES notation. Values joined by “and” are separate entries in the source; they are usually repeats but may differ in a detail not shown here. Equal values may be shown once. About 79,000 compounds went through this panel and 15% of them were active in at least one assay; those are over-represented in the sample as a whole. Some structures have more than one record in an assay (separate samples or runs), and their calls can disagree. Active and inactive are the calls of the source. No stated cut-off is given here; in the data, active means growth inhibition above about 70%; inactive means the rest.

Assay [1] in a line: NCI Yeast Anticancer Drug Screen. Data for the rad50 strain (AID 155).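 Further: 0% = growth of vehicle-only cultures of the same strain.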 Particulars: S. cerevisiae rad50 strain growth inhibition, stronger effect = higher value. Summed up: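 Genetically altered yeast (DNA repair pathway); compound treatment; growth inhibition vs vehicle ctrl.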
A short description of assay [2]: NCI Yeast Anticancer Drug Screen. Data for the mec2-1 strain (AID 157). To be noted: S. cerevisiae mec2-1 strain, stronger effect = higher value. In outline:
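Readout is yeast growth inhibition, normalised to vehicle-treated controls, in the mec2-1 strain exposed to compound.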

The nature of assay [3]: NCI Yeast Anticancer Drug Screen. Data for the sgs1 mgt1 strain (AID 161).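 Further: 0% = growth of cultures given vehicle only.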 To be noted: S. cerevisiae sgs1 mgt1 strain, stronger effect = higher value. Summed up:
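Yeast cells carrying a defined DNA-repair defect were exposed to test compounds. Growth inhibition was measured relative to vehicle-treated controls.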

A short description of assay [4]: NCI Yeast Anticancer Drug Screen. Data for the cln2 rad14 strain (AID 165).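 Further: 0% = growth equal to vehicle treated cultures.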 To be noted: S. cerevisiae cln2 rad14 strain, stronger effect = higher value. Summed up:
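Relative to vehicle controls, growth inhibition of compound-treated cln2 rad14 yeast was recorded.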

The nature of assay [5]: NCI Yeast Anticancer Drug Screen. Data for the bub3 strain (AID 167). To be noted: S. cerevisiae bub3 mutant strain, stronger effect = higher value. Summed up: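 Yeast carrying a defined mutation is treated with each compound, and growth is compared with that of vehicle-exposed cells to give inhibition.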
Assay [6] can be described thus: NCI Yeast Anticancer Drug Screen. Data for the mlh1 rad18 strain (AID 175). Particulars: S. cerevisiae mlh1 rad18 strain growth inhibition, stronger effect = higher value. Summed up: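 Test agents were incubated with a yeast strain of defined genotype (DNA damage repair defect). Inhibition of growth was derived by comparison with vehicle-exposed cultures.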
Where [7] appears, read: at 5.0 µM (retest, dose inferred, filed as 0.5).
Where [8] appears, read: at 50.0 µM (retest, dose inferred, filed as 5.0).

For `C1=C(c2ccccc2)N(CCc2ccccc2)C(c2ccccc2)=CN1Cc1ccccc1`, the growth inhibition in assay [1] (setting [7]) was -7% (inactive); in assay [1] (setting [8]) it was 95% (active); in assay [1] (at 50.0 µM) it was 98.4% (active); in assay [2] (setting [7]), 1% (inactive); in assay [2] (setting [8]) it was 97% (active); in assay [2] (at 50.0 µM) it was 98.5% (active). In addition, the growth inhibition in assay [3] (setting [7]) is 7% (inactive); in assay [3] (setting [8]), 97% (active); in assay [3] (at 50.0 µM) it was 98.6% (active); in assay [4] (setting [7]) it was 2% (inactive); in assay [4] (setting [8]), 96% (active); in assay [4] (at 50.0 µM) it was 98.5% (active). Moreover, the growth inhibition in assay [5] (setting [7]) is 9% (inactive); in assay [5] (setting [8]), 95% (active); in assay [5] (at 50.0 µM), 98.2% (active); in assay [6] (setting [7]), -4% (inactive); in assay [6] (setting [8]) it was 97% (active); in assay [6] (at 50.0 µM), 98.7% (active).

Consider `COc1cc2c(c3c1/c(=N/N(C)C)c1ccccc1n3C)C=CC(C)(C)O2`, for which the growth inhibition in assay [1] (setting [7]) is 23% (inactive); in assay [1] (setting [8]), 85% (active); in assay [1] (at 50.0 µM), 69.3% (inactive); in assay [2] (setting [7]) it was 24% (inactive); in assay [2] (setting [8]) it was 85% (active); in assay [2] (at 50.0 µM), 1% (inactive). The growth inhibition was 36% (inactive) in assay [3] (setting [7]); 91% (active) in assay [3] (setting [8]); 55.5% (inactive) in assay [3] (at 50.0 µM); -10% (inactive) in assay [4] (setting [7]); 60% (inactive) in assay [4] (setting [8]); -42.3% (inactive) in assay [4] (at 50.0 µM). Besides, the growth inhibition in assay [5] (setting [7]) is 38% (inactive); in assay [5] (setting [8]), 96% (active); in assay [5] (at 50.0 µM), -15.7% (inactive); in assay [6] (setting [7]) it was 38% (inactive); in assay [6] (setting [8]), 93% (active); in assay [6] (at 50.0 µM) it was 44.8% (inactive).

On to `NC(=O)SCC(=O)NNc1ccccc1`, for which the growth inhibition is 16% (inactive) in assay [1] (setting [7]); 54% (inactive) in assay [1] (setting [8]); 48.1% (inactive) and 88.1% (active) in assay [1] (at 50.0 µM); 1% (inactive) in assay [2] (setting [7]); 40% (inactive) in assay [2] (setting [8]); 13.3% (inactive) and 39.9% (inactive) in assay [2] (at 50.0 µM). Moreover, the growth inhibition in assay [3] (setting [7]) was 5% (inactive); in assay [3] (setting [8]), 41% (inactive); in assay [3] (at 50.0 µM), 87.8% (active); in assay [4] (setting [7]) it was 11% (inactive); in assay [4] (setting [8]) it was 60% (inactive); in assay [4] (at 50.0 µM), 82.2% (active). The growth inhibition in assay [5] (setting [7]) was 13% (inactive); in assay [5] (setting [8]), 88% (active); in assay [5] (at 50.0 µM) it was 86% (active); in assay [6] (setting [7]), 14% (inactive); in assay [6] (setting [8]), 81% (active); in assay [6] (at 50.0 µM) it was 51.5% (inactive) and 88.9% (active).

For `CCCC(O)c1ccc(C)cc1` (stereo unspecified), the growth inhibition in assay [1] (setting [7]) is 11% (inactive) and 1% (inactive); in assay [1] (setting [8]), 20% (inactive) and 2% (inactive); in assay [1] (at 50.0 µM) it was 12.8% (inactive) and -26.4% (inactive); in assay [2] (setting [7]) it was 4% (inactive) and 3% (inactive); in assay [2] (setting [8]) it was 21% (inactive) and -2% (inactive); in assay [2] (at 50.0 µM), 33.5% (inactive) and -6.65% (inactive). In addition, the growth inhibition in assay [3] (setting [7]) was 5% (inactive) and 0% (inactive); in assay [3] (setting [8]), 33% (inactive) and -1% (inactive); in assay [3] (at 50.0 µM) it was 0.4% (inactive) and 15.7% (inactive); in assay [4] (setting [7]), 5% (inactive) and -1% (inactive); in assay [4] (setting [8]), 10% (inactive) and 0% (inactive); in assay [4] (at 50.0 µM) it was -43.6% (inactive) and 18.9% (inactive). The growth inhibition in assay [5] (setting [7]) is -2% (inactive) and -3% (inactive); in assay [5] (setting [8]), 98% (active) and -10% (inactive); in assay [5] (at 50.0 µM), -6.05% (inactive) and 14.9% (inactive); in assay [6] (setting [7]), 7% (inactive) and 5% (inactive); in assay [6] (setting [8]) it was 21% (inactive) and 7% (inactive); in assay [6] (at 50.0 µM), 6.2% (inactive) and -10.3% (inactive).

Turning to `C=C1C(=O)OC2CC(C)C3C4OC4C(O)C3(C)C(O)C12` (stereo unspecified), the growth inhibition was 2% (inactive) in assay [1] (setting [7]); 0% (inactive) in assay [1] (setting [8]); 69.9% (inactive) in assay [1] (at 50.0 µM); 2% (inactive) in assay [2] (setting [7]); 4% (inactive) in assay [2] (setting [8]); 39.1% (inactive) in assay [2] (at 50.0 µM). The growth inhibition in assay [3] (setting [7]) was 4% (inactive); in assay [3] (setting [8]), 8% (inactive); in assay [3] (at 50.0 µM), 65.7% (inactive); in assay [4] (setting [7]), -3% (inactive); in assay [4] (setting [8]) it was -6% (inactive); in assay [4] (at 50.0 µM) it was 50.4% (inactive). In addition, the growth inhibition in assay [5] (setting [7]) was 2% (inactive); in assay [5] (setting [8]), 6% (inactive); in assay [5] (at 50.0 µM), 71% (active); in assay [6] (setting [7]), 0% (inactive); in assay [6] (setting [8]), -2% (inactive); in assay [6] (at 50.0 µM) it was 63.6% (inactive).

`COC(=O)CSC(=S)N1CCOCC1`: the growth inhibition in assay [1] (setting [7]) was 2% (inactive); in assay [1] (setting [8]), 6% (inactive); in assay [1] (at 50.0 µM), -6.85% (inactive); in assay [2] (setting [7]), 9% (inactive); in assay [2] (setting [8]), 4% (inactive); in assay [2] (at 50.0 µM), -5.75% (inactive). For the same compound, the growth inhibition was 4% (inactive) in assay [3] (setting [7]); 22% (inactive) in assay [3] (setting [8]); -5.3% (inactive) in assay [3] (at 50.0 µM); 7% (inactive) in assay [4] (setting [7]); -4% (inactive) in assay [4] (setting [8]); -38% (inactive) in assay [4] (at 50.0 µM). The growth inhibition in assay [5] (setting [7]) was -3% (inactive); in assay [5] (setting [8]), -5% (inactive); in assay [5] (at 50.0 µM) it was -10.1% (inactive); in assay [6] (setting [7]), 4% (inactive); in assay [6] (setting [8]) it was 5% (inactive); in assay [6] (at 50.0 µM), 24.2% (inactive).

As to `CN(C)Cc1cc(CN(C)C)c(O)c(CN(C)C)c1`, the growth inhibition in assay [1] (setting [7]) is 8% (inactive); in assay [1] (setting [8]), 19% (inactive); in assay [1] (at 50.0 µM), -34.9% (inactive) and 40.3% (inactive); in assay [2] (setting [7]), 2% (inactive); in assay [2] (setting [8]) it was 2% (inactive); in assay [2] (at 50.0 µM), -58.3% (inactive) and 59.9% (inactive). The growth inhibition in assay [3] (setting [7]) is 4% (inactive); in assay [3] (setting [8]) it was 11% (inactive); in assay [3] (at 50.0 µM), 0.25% (inactive) and 2.75% (inactive); in assay [4] (setting [7]), -3% (inactive); in assay [4] (setting [8]), -8% (inactive); in assay [4] (at 50.0 µM), -24.1% (inactive) and -31.1% (inactive). Besides, the growth inhibition in assay [5] (setting [7]) was 14% (inactive); in assay [5] (setting [8]), 39% (inactive); in assay [5] (at 50.0 µM), -43.5% (inactive) and 65.3% (inactive); in assay [6] (setting [7]), -6% (inactive); in assay [6] (setting [8]), -9% (inactive); in assay [6] (at 50.0 µM) it was -22.2% (inactive) and 48.1% (inactive).
